The supplement of paper PMC9925115
Where a name gives a salt, the structure may show the parent alone. ± gives the uncertainty stated by the source.

System: FLX1
Test: cell viability z-score within plate (CellTiter-Glo), mean of 3 biological replicates; higher = higher viability relative to plate (less growth inhibition)
Conditions: 2 µM; time (hr): 120
Experimental: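 FLX1 fibrolamellar carcinoma cells (DNAJB1-PRKACA fusion), 600 cells/well in 384-well plates, treated with a Selleck kinase inhibitor library (L1200) at 2 uM for 5 days (120 hr); viability by CellTiter-Glo. A z-score was computed within each plate and averaged over three biological replicates.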

`COc1ccc(COc2cc3oc(=O)c4cc(C(C)O)ccc4c3cc2OC)cc1` (configuration not stated) [Palomid 529 (P529)] and `Cc1cc(F)c(Nc2ncnc3cc(OCc4ccccc4)ccc23)cc1O` are within error of each other in “cell viability z-score within plate” value: 0.0682 ± 0.42 for the first, -0.328 ± 0.22 for the second.

In the case of `CN(C)C/C=C/C(=O)Nc1cc2c(Nc3ccc(F)c(Cl)c3)ncnc2cc1O[C@H]1CCOC1` [Afatinib (BIBW2992)], the “cell viability z-score within plate” value is reported as -0.688 ± 0.67.

System: FLX1 + dox-induced PRKAR1A G325D
Test: difference in log2 fold change of viability vs plate median (dox-induced PRKAR1A G325D minus uninduced); higher = compound less effective when PKA is inhibited
Conditions: concentration: not stated (2 or 5 uM); 5 days
Experimental: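 For each plate a log2 fold change vs the plate median was derived, and the values without dox were subtracted from those with dox, averaged over three biological replicates.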

`COc1cc2ncnc(Nc3ccc(F)c(Cl)c3)c2cc1OCCCN1CCOCC1` [Gefitinib (ZD1839)] and `COc1cc2ncnc(Nc3ccc(Cl)cc3F)c2cc1OC` are within 0.2 log units of each other in “difference in log2 fold change of viability” value (“difference in log2 fold change” for short): -0.198 for the first, -0.233 for the second.

`COc1ccc(COc2cc3oc(=O)c4cc(C(C)O)ccc4c3cc2OC)cc1` (configuration not stated) [Palomid 529 (P529)] and `Cc1cc(F)c(Nc2ncnc3cc(OCc4ccccc4)ccc23)cc1O` are within 0.2 log units of each other in “difference in log2 fold change” value: -0.0394 for the first, 0.0836 for the second.

`Cc1cc(NC(=O)c2cccc(NC(=O)/C=C/CN(C)C)c2)ccc1Nc1nccc(-c2cccnc2)n1` and `C=CC(=O)Nc1cccc(Oc2nc(Nc3ccc(N4CCN(C)CC4)cc3)ncc2Cl)c1` are within 0.2 log units of each other in “difference in log2 fold change” value: -0.217 for the first, -0.131 for the second.

`COc1cc(Nc2ncc(F)c(Nc3ccc4c(n3)N(COP(=O)(O)O)C(=O)C(C)(C)O4)n2)cc(OC)c1OC` [Fostamatinib (R788)] and `COc1cc(Nc2ncc3c(n2)-c2ccc(Cl)cc2C(c2c(F)cccc2OC)=NC3)ccc1C(=O)O` [Alisertib (MLN8237)] are within 0.2 log units of each other in “difference in log2 fold change” value: -0.76 for the first, -0.903 for the second.

Going from `Cc1cc(N2CCOCC2)cc2[nH]c(-c3c(NC[C@@H](O)c4cccc(Cl)c4)cc[nH]c3=O)nc12` to `N#CCNC(=O)c1ccc(-c2ccnc(Nc3ccc(N4CCOCC4)cc3)n2)cc1` [Momelotinib (CYT387)], the “difference in log2 fold change” value rises from -1.17 to 0.708.

Going from `Cc1ccc(-n2nc(C(C)(C)C)cc2NC(=O)Nc2ccc(OCCN3CCOCC3)c3ccccc23)cc1` [Doramapimod (BIRB 796)] to `Cc1c(NC(=O)c2ccc(C(C)(C)C)cc2)cccc1-c1cn(C)c(=O)c(Nc2ccc(C(=O)N3CCOCC3)cc2)n1`, the “difference in log2 fold change” value falls from 0.496 to 0.119.

Going from `CCc1ccc(/C=C2/SC(=S)NC2=O)cc1` to `O=C1NC(=O)/C(=C/c2ccc(-c3ccc(F)cc3O)o2)S1`, the “difference in log2 fold change” value falls from 0.116 to -0.649.

First: N#C/C(=C(/N)Sc1ccc(N)cc1)c1ccccc1C(F)(F)F
Second: CNC(=O)c1ccccc1Sc1ccc2c(/C=C/c3ccccn3)n[nH]c2c1 [Axitinib]
The “difference in log2 fold change” value of the first is higher: 0.1 for the first, -0.125 for the second.

`O=C1NC(=O)/C(=C/c2ccc3c(c2)OC(F)(F)O3)S1` and `O=C(c1ccc(/C=C/c2n[nH]c3ccccc23)cc1)N1CCNCC1` are within 0.2 log units of each other in “difference in log2 fold change” value: -0.0198 for the first, -0.0816 for the second.

Compared with `C=CC(=O)N1CCC[C@@H](n2nc(-c3ccc(Oc4ccccc4)cc3)c3c(N)ncnc32)C1`, `Nc1cccc(-c2cc3c(Oc4cccc(O)c4)ncnc3[nH]2)c1` is higher in “difference in log2 fold change” value: -2.14 for the first, -0.478 for the second.

First: CN(C)C/C=C/C(=O)Nc1cc2c(Nc3ccc(F)c(Cl)c3)ncnc2cc1O[C@H]1CCOC1 [Afatinib (BIBW2992)]
Second: C#Cc1cccc(Nc2ncnc3cc(OCCOC)c(OCCO)cc23)c1
The “difference in log2 fold change” value of the first is lower: -1.66 for the first, -0.763 for the second.

`COc1ccc(CNC(=O)Nc2ncc([N+](=O)[O-])s2)cc1` and `O=C(NC(NC(=S)Nc1ccc(F)c([N+](=O)[O-])c1)C(Cl)(Cl)Cl)C(c1ccccc1)c1ccccc1` (configuration not stated) are within 0.2 log units of each other in “difference in log2 fold change” value: 0.288 for the first, 0.101 for the second.

Compared with `O=C(NC1CCNCC1)c1n[nH]cc1NC(=O)c1c(Cl)cccc1Cl`, `CCS(=O)(=O)c1cccc(-c2cc(C(=O)NC3CCN(C)CC3)c(C)c3[nH]c4ncc(C)cc4c23)c1` is lower in “difference in log2 fold change” value: 0.272 for the first, -0.102 for the second.

`Nc1nc(N)c2nc(-c3cccc(O)c3)c(-c3cccc(O)c3)nc2n1` and `CN1CC[C@H](c2c(O)cc(O)c3c(=O)cc(-c4ccccc4Cl)oc23)[C@H](O)C1` [Flavopiridol HCl] are within 0.2 log units of each other in “difference in log2 fold change” value: 0.117 for the first, 0.222 for the second.

Going from `CCCCOc1c(C(=O)c2c(F)cc(C)cc2F)c[nH]c2nncc1-2` to `COc1ccc(-c2nc(N3CCOCC3)c3sc(CN(C)c4ncc(C(=O)NO)cn4)cc3n2)cn1`, the “difference in log2 fold change” value falls from 0.486 to 0.159.

First: Cc1ccc(S(=O)(=O)/C=C/C#N)cc1
Second: O=c1sn(-c2cccc3ccccc23)c(=O)n1Cc1ccccc1 [Tideglusib]
The “difference in log2 fold change” value of the first is lower: -0.118 for the first, 1.01 for the second.

Going from `Cn1c(Nc2ccc(C(F)(F)F)cc2)nc2cc(Oc3ccnc(-c4ncc(C(F)(F)F)[nH]4)c3)ccc21` to `C=CC(=O)Nc1cccc(Sc2nc(Nc3ccc(N4CCN(C)CC4)cc3)ncc2Cl)c1`, the “difference in log2 fold change” value rises from -0.588 to 0.0442.

Compared with `COc1cc(N2CCC(N(C)C)CC2)ccc1Nc1ncc(Cl)c(Nc2ccccc2P(C)(C)=O)n1`, `Cc1cc(Nc2cc(N3CCN(C)CC3)nc(Sc3ccc(NC(=O)C4CC4)cc3)n2)n[nH]1` [Tozasertib (VX-680, MK-0457)] is higher in “difference in log2 fold change” value: -1.41 for the first, -0.00164 for the second.

First: COC(=O)c1ccc2c(c1)NC(=O)/C2=C(\Nc1ccc(N(C)C(=O)CN2CCN(C)CC2)cc1)c1ccccc1 [Nintedanib (BIBF 1120)]
Second: CCn1c(N)c(C(=O)NC)c(=O)c2ccc(C#CC(C)(O)COC)nc21 (configuration not stated)
The “difference in log2 fold change” value of the first is lower: -4.27 for the first, 0.0292 for the second.

`C[C@@H](N)[C@H]1CC[C@H](C(=O)Nc2ccncc2)CC1` was tested, and the “difference in log2 fold change” value was 0.511.
